# SMARCA2 act – SMARCA2 function activation, primary screen. MG213 cells, MMTV-luciferase reporter, dexamethasone, overnight. activation, % at 9.1 µM. actives 1% (n = 370,000). AID 652017; in the data active = activation above about 7.8%;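 note: 0% = vehicle wells and 100% = reference activator wells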
# 697 NFkB inh – inhibitors of the PMA/ionomycin-induced NF-kB reporter in 697 B cells. 697 B-cell NF-kB luciferase reporter, 16 h. inhibition, % at 4 µM. actives 0.33% (n = 330,000); in the data active = inhibition above about 35%
# Gli-Sufu antag – antagonists of Gli-Sufu signaling | AID 588413 | Sufu-KO-LIGHT fibroblasts, Gli luciferase reporter luminescence | actives 0.74% (n = 340,000) | inhibition, % at 5 µM;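 active = inhibition above about 55%, limit read from the data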;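 note: 0% = DMSO-treated cells and 100% = wells with medium but no cells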
# esBAF inh – inhibitors of esBAF chromatin remodeling in mouse ES cells | Bmi1-luciferase knock-in reporter, 24 h; 100% = twice the neutral-well signal | reporter increase, % at 12.5 µM | actives 2% (n = 350,000); in the data active = activation above about 40%;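 note: 0% = median of the plate's neutral control wells and 100% = double that signal; a rise in the Bmi1 reporter signal indicates esBAF inhibition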
# Jurkat NFkB inh – inhibitors of the PMA/ionomycin-induced NF-kB reporter in Jurkat cells. PMA/ionomycin-induced NF-kB luciferase reporter, luminescence. inhibition, % at 4 µM. actives 0.53% (n = 330,000); in the data active = inhibition above about 50%
# SMARCA2 act conf – SMARCA2 activation, confirmation screen. activation, % at 9.1 µM. AID 652260. actives 30% (n = 3,500). shares compounds with SMARCA2 act. MG213 cells, MMTV-luciferase with dexamethasone, luminescence, overnight; MG213 cells expressing E1A, Rb sequestered; DMSO wells 0%, reference activator 100%;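 active = activation above its plate's cutoff, the mean activation of tested wells plus 3 SD, cut at about 7.9% in these data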
# VP16 Luc act – GAL4-VP16 reporter activation counter-screen; shares compounds with SMARCA2 act; HEK293 GAL4-VP16 pG5luc reporter, luciferase luminescence; scaled: DMSO wells 0%, SAHA wells 100%; activation, % at 9.1 µM; actives 41% (n = 3,500); AID 686939;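 active = activation above the solvent-only control well mean plus 3 SD, averaged across control plates, cut at about 5.2% in these data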
# Starred values were filed as active, the others as inactive; nt = no result given. A selection: hits, their analogues and other compounds. The true share with any hit is near 3.3%.
SMILES,SMARCA2 act,697 NFkB inh,Gli-Sufu antag,esBAF inh,Jurkat NFkB inh,SMARCA2 act conf,VP16 Luc act
CC(C)(C)c1ccc2cccc(F)c2n1,9.4*,nt,nt,-2,nt,-1,1
COc1ccc(C2=NOC(CNC(N)=S)C2)cc1 (configuration not stated),13*,-79,-82,nt,-78,7,7.7*
O=c1c(-c2ccco2)nc2ccccc2n1C(c1ccccc1)c1nc2ccccc2[nH]1 (configuration not stated),11*,nt,nt,nt,nt,8.9*,5.6*
Cc1ccc(C)c(CSC2=NN3CCCC(=O)N=C3S2)c1,8.5*,-28,2,12,-6,-1,0
COc1ccccc1CNC(=O)c1ccccc1NC(=O)C1=C(C)OCCS1,8.1*,-45,36,0,-22,2,1
CC(=O)N(C)C[C@H]1Oc2cc(C#CC3CC3)ccc2S(=O)(=O)N([C@@H](C)CO)C[C@H]1C,nt,nt,nt,3,nt,nt,nt
CC(C)C#Cc1cnc2c(c1)C(=O)N([C@@H](C)CO)C[C@@H](C)[C@H](CN(C)C(=O)Nc1cccc(F)c1)O2,nt,nt,nt,0,nt,nt,nt
O=C(Cc1cccs1)Nc1ccc(NC(=O)c2ccco2)cc1,12*,10,-30,14,-26,6,7.9*
CCOC(=O)[C@]12CCC=C1N(Cc1ccccc1)C(=O)[C@H](CC(=O)NCCc1ccccc1OC)C2,10*,nt,nt,nt,nt,-3,-1
COc1cccc(S(=O)(=O)Nc2ccc3c(c2)[C@@H]2C[C@H](CC(=O)N(C)C)O[C@H](CO)[C@@H]2O3)c1,nt,nt,nt,5,nt,nt,nt
CCS(=O)(=O)N1CCc2nc(-c3ccccc3)sc2C1,8.1*,-146,-71,13,-89,8,11*
COCC(=O)N[C@H]1C=C[C@H](CC(=O)NCc2ccccc2OC)O[C@@H]1CO,nt,nt,nt,-3,nt,nt,nt
Nc1nnc(-c2ccccc2F)s1,1,-2,-25,nt,4,nt,nt
CN(C)c1nc(-c2ccccc2)nc(-c2ccc(Cl)cc2)c1C#N,-2,-54,-77,-6,-16,nt,nt
Cc1ccc(S(=O)(=O)N(C)C[C@H]2Oc3ccc(NS(=O)(=O)c4c(C)noc4C)cc3C(=O)N([C@H](C)CO)C[C@@H]2C)cc1,nt,nt,nt,5,nt,nt,nt
CC(=Nc1ccc(Cl)cc1N)c1c(O)cc(C)oc1=O,9.0*,nt,nt,nt,nt,5,15*
COc1ccc(-c2cnc3c(c2)C(=O)N([C@H](C)CO)C[C@@H](C)[C@@H](CN(C)C(=O)C2CCC2)O3)cc1,nt,nt,nt,2,nt,nt,nt
CN(CCC1CCOCC1)C(=O)c1cc(COc2c(F)cccc2F)on1,-1,-1,5,13,3,nt,nt
CO[C@@H]1CN(C)C(=O)c2cc(NC(=O)Nc3ccccc3)ccc2OC[C@@H](C)N(C(=O)CN(C)C)C[C@H]1C,nt,nt,nt,0,nt,nt,nt
COc1ccccc1S(=O)(=O)N[C@@H]1CC[C@@H](CCNC(=O)C2CC2)O[C@@H]1CO,nt,nt,nt,-1,nt,nt,nt
CCOC(=O)Cc1ccc(NC(=O)c2ccccc2Br)cc1,1,32,-10,14,12,nt,nt
COc1ccc(NC(=O)N(C)C[C@@H]2OCCCC[C@@H](C)Oc3ccc(NS(=O)(=O)c4ccc(OC)cc4)cc3C(=O)N([C@@H](C)CO)C[C@H]2C)cc1,nt,nt,nt,3,nt,nt,nt
O=c1cc(-c2ccccc2F)oc2ccccc12,13*,-48,-57,58*,-44,6,7.7*
Cc1ccc(S(=O)(=O)N/N=C\c2ccc(Cl)c([N+](=O)[O-])c2)cc1,11*,4,-17,0,15,1,-1
COc1ccccc1-c1cnc2c(c1)C(=O)N([C@@H](C)CO)C[C@@H](C)[C@H](CN(C)CC1CCOCC1)O2,nt,nt,nt,-5,nt,nt,nt
O=C(CN1CCN(C(=O)c2ccc(-c3nc4ccccc4s3)o2)CC1)Nc1ccccc1Cl,-1,-71,-17,nt,-52,nt,nt
CCCNC(=O)C[C@H]1CC[C@H]2[C@@H](COC[C@@H](O)CN2Cc2cccc(F)c2)O1,nt,nt,nt,1,nt,nt,nt
